RAM network inh = inhibitors of the yeast RAM network; S. cerevisiae dse1pr::URA3 reporter, 5-FOA growth OD615, 2 d; analog-sensitive cbk1-as2 kinase mutant strain; inhibition, % at 50 µM; 190,000 compounds, 1.8% hits;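 active = inhibition above a set limit, 3 SD over mean compound inhibition, cut at about 8.4% in these data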;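 also: 0% = DMSO-only wells with no growth and 100% = 10 µM 1-NA-PP1 full growth; inhibition rescues growth on 5-FOA so higher OD means more RAM inhibition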
SKN-1 block = inhibitors of C. elegans SKN-1; C. elegans VP596 Pgst-4::GFP/RFP ratio, acrylamide-induced, 24 h; inhibition, % at 21.8 µM; AID 624304; 360,000 compounds, 0.49% hits;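 active = interference check ratio from 0.5 to 1.5 plus GFP to RFP signal ratio inhibition reaching or exceeding a fixed threshold, cut at about 30% in these data, passing the limit was not always enough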
NR1D1 modulator = modulators of human Rev-erb alpha DNA binding. P20393. Rev-erbα–FITC-DNA binding, fluorescence polarization, 90 min. activity, % at 10 µM. 370,000 compounds, 0.79% hits;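 active = activity above about 14%, limit read from the data; passing the limit was not always enough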;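 also: 0% = DMSO wells with 35 nM protein and 100% = DMSO wells with 750 nM protein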
PG9 Ab binder = binds the HIV-1 gp120 antibody PG9. TR-FRET gp120-PG9 antibody binding. inhibition, % at 6.7 µM. 360,000 compounds, 0.43% hits; in the data active = inhibition above about 8.5%
EP2 modulator = EP2 receptor (human) modulation | P43116 | EP2-expressing cells, cAMP HTRF FRET, PGE2 co-stimulation | induction, % at 25 µM | 260,000 compounds, 0.83% hits | AID 940;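 active = compounds whose cAMP rise, as percent of the full-agonist control response, exceeds 60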;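 also: rat C6 glioma line stably carrying human EP2 under a CMV promoter; the protocol text gives 20 µM as final concentration; 100% = response of wells given 1 µM PGE2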
Target sequence (P43116 whole entry, looked up): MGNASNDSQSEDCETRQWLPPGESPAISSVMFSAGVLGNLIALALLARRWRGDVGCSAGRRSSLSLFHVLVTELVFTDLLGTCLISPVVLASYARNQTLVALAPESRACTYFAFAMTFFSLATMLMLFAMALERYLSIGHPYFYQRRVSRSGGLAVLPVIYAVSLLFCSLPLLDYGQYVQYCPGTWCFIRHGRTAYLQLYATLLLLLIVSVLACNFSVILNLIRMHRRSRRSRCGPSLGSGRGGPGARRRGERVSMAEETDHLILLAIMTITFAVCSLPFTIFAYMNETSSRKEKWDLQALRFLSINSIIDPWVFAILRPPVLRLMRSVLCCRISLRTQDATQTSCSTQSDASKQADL
PGE2 EP2 inh = blocks the human prostaglandin E2 receptor EP2; inhibition, % at 25 µM; 260,000 compounds, 0.52% hits; P43116; C6 glioma cells expressing human EP2, cAMP TR-FRET; cells stimulated with saturating PGE2;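 active = percent inhibition above 40 after rounding to a whole number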;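 also: rat C6 glioma host cells with rolipram phosphodiesterase inhibitor present; the protocol text gives 20 µM as final concentration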
Active calls of the source: *; nt = no result shown; ! = not confirmed by another sample. Most compounds without a hit are left out; they make up all but 2.9% or so of the library.

SMILES	RAM network inh	SKN-1 block	NR1D1 modulator	PG9 Ab binder	EP2 modulator	PGE2 EP2 inh
Cc1ccc(C(=O)O/N=C(\N)c2cccc([N+](=O)[O-])c2)cc1	4	6	-3	-1	21	4
CCNC(=S)N(CCN(C)C)Cc1cc2c(C)ccc(C)c2[nH]c1=O	nt	nt	nt	nt	1	3
Cc1ccc(NC(=O)C2CCCN(S(=O)(=O)c3ccc4[nH]c(=O)ccc4c3)C2)cc1C (configuration not stated)	nt	13	5	6	nt	nt
O=C(NCc1ccncc1)c1ccc(-c2ccc(F)c(F)c2)c2ccoc12	nt	62*	5	-2	nt	nt
CCOc1ccc(NC(=O)CSc2nnc(-c3ccc(Cl)cc3)n2CC)cc1	nt	nt	nt	nt	20	8
Cc1ccc(C)c(OCCn2cc(/C=C(\C#N)C(=O)NCC3CCCO3)c3ccccc32)c1 (configuration not stated)	7	0	3	-3	-9	5
Cc1cc(C(=O)NCC(=O)OCC(=O)N(C2CCCCC2)C2CCCCC2)ccc1[N+](=O)[O-]	2	-15	-1	-1	63*	4
O=C(NCc1ccccc1Cl)C1CCN(C(=O)c2sccc2-n2cccc2)CC1	8.9*	1	1	-1	-4	13
CCCC(c1nnnn1C1CCCCC1)N(Cc1ccccc1)Cc1cc2c(C)cc(C)cc2[nH]c1=O (configuration not stated)	nt	nt	nt	nt	49	6
CCN1C(=O)/C(=C/N2CC(C)CC(C)C2)SC1=S (configuration not stated)	9.7*	7	-2	-2	-7	13
C=CCOc1ccccc1C1C(C#N)=C(N)OC2=C1C(=O)CC(C)(C)C2 (configuration not stated)	nt	nt	nt	nt	-8	4
Nc1cc(-c2cccs2)nn(CC(=O)NCc2ccccc2Cl)c1=O	nt	nt	nt	nt	-89	8
COc1cc([C@@H]2C[C@H]3CN(c4ccccc4)C(=O)[C@]34CCCN24)cc(OC)c1OC	1	12	-8	-1	7	2
O=C1C(Cl)=C(N2CCCCC2)C(=O)C(Cl)=C1c1cnc(N2CCCCC2)s1	9.5*	10	nt	nt	-65	9
CC/C(=C\c1ccc(N(C)C)cc1)c1ccncc1	nt	67*	4	-2	nt	nt
COCCN1C(=O)C(O)=C(C(=O)c2ccco2)C1c1cc(OC)c(OC)c(OC)c1 (configuration not stated)	nt	nt	nt	nt	16	9
N#CSC1CS(=O)(=O)C=C1Cl (configuration not stated)	nt	nt	nt	nt	-111	133*
CCOc1ccc(C(=O)NC(=S)Nc2cccc(NC(=O)c3ccco3)c2)cc1[N+](=O)[O-]	8.8*	-6	-1	0	2	6
O=C(N/N=C/c1ccccc1)NC1CCCCC1	1	-2	0	-4	64*	5
COCCCNC(=S)NCCNc1nc2c(C)c(C)ccc2cc1C#N	9.6*	8	1	1	-11	6
Cc1ccc(CN(CCCn2ccnc2)Cc2cccn2-c2cccc(F)c2)o1	nt	nt	nt	nt	62*	4
COc1ccc(-c2[nH]ncc2-c2ccc3c(c2)OCCO3)c(O)c1	10*	-1	6	0	-54	9
Cc1onc(-c2ccccc2)c1C(=O)OCC(=O)NCc1ccc(F)cc1	8.5*	12	8	-2	-33	0
N#CC(C#N)=C1C=C2C=C(N3CCCCC3)CCC2CC1 (configuration not stated)	3	nt	nt	nt	1	4
COc1ccccc1-c1coc2cc(O)ccc2c1=O	nt	nt	nt	nt	29	16
SMILES	RAM network inh	SKN-1 block	NR1D1 modulator	PG9 Ab binder	EP2 modulator	PGE2 EP2 inh
Cc1[nH]ccc(=O)c1OCc1c(Cl)cccc1Cl	1	11	2	-2	-4	6
CC(C)(C)OC(=O)N1CCC[C@H]1C(=O)c1nccs1	nt	nt	nt	nt	4	nt
CC(=O)Nc1cccc(NC(=O)CSc2ncc(-c3ccc(Cl)cc3)n2Cc2ccco2)c1	3	-5	4	3	-8	41*
CCCn1c(=O)[nH]c(=O)c2c1nc(-c1ccc(OC(F)F)c(OC)c1)n2CCOC	0	-5	-2	1	9	10
CCN(CC)c1ccc(/C=N/Nc2nc3ccccc3[nH]2)c(O)c1	1	7	2	-1	-56	61*
CCn1c2cc(C)oc2c2cnn(C(C)C(=O)NCc3ccncc3)c(=O)c21 (configuration not stated)	nt	nt	nt	nt	-8	nt
O=C1CN2CCN(CC2)CC(=O)Nc2ccc(cc2)S(=O)(=O)c2ccc(cc2)NC(=O)CN2CCN(CC2)CC(=O)Nc2ccc(cc2)S(=O)(=O)c2ccc(cc2)N1	nt	nt	nt	nt	13	51*
CCCOc1ccc(/C(O)=C2/C(=O)C(=O)N(CCCn3ccnc3)C2c2cccs2)cc1 (configuration not stated)	0	-1	1	0	47	11
CC(C)c1cc(C(F)(F)F)nc(NNc2nc(C(C)C)cc(C(F)(F)F)n2)n1	nt	-5	-4	-1	42	48*
CC(=O)C1=C(C)NC(SCC(=O)c2ccc(Cl)cc2)=C(C#N)C1CC(C)C (configuration not stated)	9.1*	1	6	1	41	10
COc1ccc2c(c1)c1c(C)c3cnccc3c(C)c1n2CCCN	nt	nt	nt	nt	32	49*
CCOc1cccc(-c2nnc3sc(-c4cc(OC)c(OC)c(OC)c4)nn23)c1	1	9	25	0	-18	nt
CCOC(=O)c1c(C)[nH]c(C)c1C(=O)CSc1nnnn1-c1ccccc1	4	-13	-4	3	64*	15
COc1ccc(S(=O)(=O)Nc2ccc(S(=O)(=O)Nc3ccc(F)cc3)cc2)cc1C	9.6*	36*	-2	-4	-6	21
N#Cc1ccc(NC(=O)c2sc3cc(C(F)(F)F)cnc3c2-c2cccs2)cc1	4	9	8	-13	27	38
CCOc1cc(/C=C2\CCCC(C(=O)C(F)(F)F)=C2O)ccc1O	9.1*	3	-4	1	36	10
Cc1cc2n(n1)C(c1ccccc1)Nc1ccccc1-2 (configuration not stated)	1	7	5	0	64*!	8
O=C(Oc1ccccc1)N1CCN(c2ccc(F)cc2)CC1	0	43*	1	0	-2	-7
CCc1ccccc1N(CC(=O)NCc1ccccn1)S(C)(=O)=O	nt	nt	nt	nt	3	12
CC(C)(C)N(Cc1ccccc1)C(=O)CCN1C(=O)/C(=C/c2ccc3c(c2)OCO3)SC1=S	nt	nt	nt	nt	-49	5
CCN(CC)C(=O)CSc1nnc(-c2ccncc2)n1CCc1ccccc1	nt	nt	nt	nt	-22	1
CC1=NN(c2nc(-c3ccc(C)cc3)cs2)C(=O)C1N=Nc1ccc2ccccc2c1 (configuration not stated)	11*	-2	9	0	7	11
CCNC(=O)C1(C)CCCN1C(=O)c1ccc(-c2ccccc2)cc1 (configuration not stated)	nt	4	-2	-1	nt	nt
Cc1onc(-c2ccccc2)c1C(=O)N[C@@H]1C(=O)N2[C@@H]1SC(C)(C)[C@@H]2C(=O)O	0	nt	nt	nt	26	nt
COc1cccc(NC(=O)c2oc3ccccc3c2NC(=O)C2CC2)c1	0	-9	2	-1	-6	4
SMILES	RAM network inh	SKN-1 block	NR1D1 modulator	PG9 Ab binder	EP2 modulator	PGE2 EP2 inh
CSC1SCC2C(=O)N(C)C(C(C)C)C(=O)OCC(NC(=O)c3cnc4ccccc4n3)C(=O)NC(C)C(=O)N(C)C1C(=O)N(C)C(C(C)C)C(=O)OCC(NC(=O)c1cnc3ccccc3n1)C(=O)NC(C)C(=O)N2C (configuration not stated)	nt	42*	2	0	nt	nt
CC1=C(C(=O)OCC2CCCO2)C(c2ccccc2OC(C)C)C2=C(CC(c3ccco3)CC2=O)N1 (configuration not stated)	2	40*	-1	-2	21	18
C=Cn1c(C(=O)O)ccc1-c1ccc(Cl)cc1	nt	nt	nt	nt	-1	11
Cc1sc2ncnc(SCC(=O)Nc3ccc4c(c3)OCO4)c2c1C	nt	nt	nt	nt	1	16
Cc1ccc(S(=O)(=O)N2C[C@H]3[C@H]4C(=O)N(c5ccccc5)C(=O)[C@H]4CC(=O)[C@H]3[C@@H]2c2cccc3ccccc23)cc1	nt	36*	-2	-1	nt	nt
C=Cn1cc(CN(C(=O)C2CC2)c2cccc(-c3ccnc(C)n3)c2)c(C)n1	nt	nt	nt	nt	-26	10
Cc1ccc(OCc2nc3c4c(ncn3n2)-c2ccccc2CC42CCCC2)cc1	10*	10	-3	-2	14	3
Cc1ccc(O)c(Nc2nc(-c3ccccc3)nc3ccccc23)c1	nt	5	1	0	nt	nt

Assay outcomes deposited in PubChem by several laboratories.
